Laboratory results reported in article PMC12136788.
Whole data set: some 5,800 sequences, median “enrichment r” near 0.68, cut for the highest 2% near 11. What follows is part of a selection rich in the highest values, with near analogues and random picks from the rest.

T1: UNK ZnF1-6 (called full-length) (human, UniProt Q9C0B0 30-357)
T1 sequence: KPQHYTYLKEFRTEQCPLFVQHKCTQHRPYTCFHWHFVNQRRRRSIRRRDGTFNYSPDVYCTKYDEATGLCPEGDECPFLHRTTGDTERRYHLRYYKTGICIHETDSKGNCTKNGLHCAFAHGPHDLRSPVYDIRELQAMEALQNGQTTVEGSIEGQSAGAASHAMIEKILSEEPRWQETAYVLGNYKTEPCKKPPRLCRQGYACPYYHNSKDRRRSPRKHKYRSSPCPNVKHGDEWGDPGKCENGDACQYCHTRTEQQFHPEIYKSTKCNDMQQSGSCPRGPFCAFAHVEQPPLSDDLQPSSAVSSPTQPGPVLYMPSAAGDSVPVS

B1: chr16:785952:786377:-|CDS|ENSG00000007376|control|control|control (ssRNA)
RNA: GGGAGUUCUACAGUCCGACGAUCCAGUCGCUGGACCAGCUCGUGCAGGCCUUACGGGCCACCCCCGACCCUGACCCCGAGGAUAGGGGCCCCAGGCCAGGCAGCCCCUCCGCACUCCUGCCUGGGCCCGGCCGGCCUCCUCCACAACAGAGGAUUGAGCAUCA
B2: chr1:162783069:162783171:+|3pUTR|ENSG00000162733|unk|FALSE|unique (ssRNA)
RNA: GGGAGUUCUACAGUCCGACGAUCUGAAAGUAGUUCAAAUUUGAAUUAGAAGAAUGAAGCUAGGACUUAUUUGGAAAAGGAGAUAGAAAAAAAAUGAUCAGAAACUGUGGGGCCUUAUUACCUUUGCAGUAAGUUAUCUUCUUCCAACAGAGGAUUGAGCAUCA
B3: chr15:64957256:64957357:+|3pUTR|ENSG00000166839|msi1|FALSE|unique (ssRNA)
RNA: GGGAGUUCUACAGUCCGACGAUCGCUGGAAAAUUGAAACAUAAUUUCACAAUUAUUCCUUUUUCCACCUUAAAUAAUAAGAGUAGAAUACUUUCUGUGUUUUUAUCUUAUACACAUGAAUAAAUGCUAUGGCUUAUCACAGUUCAACAGAGGAUUGAGCAUCA
B4: ENSG00000114744:stop:overlap|stop_codon|ENSG00000114744|stop_codon|NA|stop_codon (ssRNA)
RNA: GGGAGUUCUACAGUCCGACGAUCAACAAGCAUUGGAAGAGAUGAAGACAAAUCACUGUAGGAGAGUUGUUCGCAACAUCAAGUAGUACCAGUUUUAAGGUUUUAAUUCAUUUGAAUCACUUAUGAAUUGAUGAUAUACAGCAACAACAGAGGAUUGAGCAUCA
B5: ENSG00000066855:stop:overlap|stop_codon|ENSG00000066855|stop_codon|NA|stop_codon (ssRNA)
RNA: GGGAGUUCUACAGUCCGACGAUCGAGUGUUGUCCCUUCCAGCUGGCUUUAUUCAGCCCCACGUGUCCAAGCAUUGUCUGGGAUAGCCUUGUAUUGGAAAACCUGGCCCAUUCUGUAAAUAAAGGCUCCACUAGAAAAGACUCGCAACAGAGGAUUGAGCAUCA
B6: chr1:184691659:184691688:-|3pUTR|ENSG00000116406|msi1_unk|FALSE|overlapping (ssRNA)
RNA: GGGAGUUCUACAGUCCGACGAUCCUCCAACGUUGUAAUUACAACUCUACAUUCAUUUACUUACUUGACAUACUGCCACAAAGUAGUUUUUGAGUUCAUUAAAAAUUCCAAAGGCAUUAGUUGUUUUUUUUUUUUUUAGUGUUUCAACAGAGGAUUGAGCAUCA
B7: chr15:93027272:93027374:+|3pUTR|ENSG00000173575|unk|total|mutant (ssRNA)
RNA: GGGAGUUCUACAGUCCGACGAUCCCAGGAAUCUGUGAGGAUGGUAUUCCCUGGAGUCUGGCUUUGAAAGAUUUCAUUGUUGGCCGAAAUAACAGGUUGAGAAAGAGGGAGUCCGCAUCACCUAAAACCUGCACGUGAACAAGGCAACAGAGGAUUGAGCAUCA
B8: ENSG00000141127:stop:overlap|stop_codon|ENSG00000141127|stop_codon|NA|stop_codon (ssRNA)
RNA: GGGAGUUCUACAGUCCGACGAUCAUUCAUCAUGUAUGGAGCUAUCAAAGAAAAUUGCAGACUUUUUCCCCCUUUCUCUUCUCUAGGCGGCUAGGGGUGGAGAUGGGCAAAGUGCAGGUUUACCAGGAACCUAACAGAGAAACACAACAGAGGAUUGAGCAUCA
B9: chr22:31279490:31279591:+|3pUTR|ENSG00000182541|msi1|total|mutant (ssRNA)
RNA: GGGAGUUCUACAGUCCGACGAUCAGCAGCUUGGGCUGGGAAGAGGUGGUGGCAGAGUCUCAAAGCUGAGAUGCUGAGAGAGACCGCUCCCUGAGCUGGGCCAUCUGACUUCUACCUCCCAUGUUUGCUCUCCCAACUCAUCCGCAACAGAGGAUUGAGCAUCA
B10: chr5:43295829:43295944:-|CDS|ENSG00000112972|unk|total|mutant (ssRNA)
RNA: GGGAGUUCUACAGUCCGACGAUCAAUAUCCCCGCUUUAUUCUAAAGUCAAACUUUAAAAUUUCAUGGCUUAUAUGAAUUUCACCGUUUCCUUGGACUUCUCUUUCAGAGGGAAAUGAUAAAGAUUUUACCUUGAAUGAUUUUGCAACAGAGGAUUGAGCAUCA
B11: chr12:76028505:76028606:-|3pUTR|ENSG00000139289|msi1|total|mutant (ssRNA)
RNA: GGGAGUUCUACAGUCCGACGAUCAAGUCUUGGUCAGUAUUUUUCCAGCAUUUAAAUUGAAACGGUCAGUAUCCGACCACUGCCCGGUUAUGCCGUCAAGAAAUAAAAACCGAAUUACAUGCUACAGAUGUCUUUAUUCUCCUUCAACAGAGGAUUGAGCAUCA
B12: ENSG00000198589:be:win_5851|CDS|ENSG00000198589|bound_else_gene|NA|bound_elsewhere_windowed (ssRNA)
RNA: GGGAGUUCUACAGUCCGACGAUCACUCAACUAAUCCAGAAAAUUAUCAACAUUCUCACAGACAAGCAUGGAGCCUGGGGAAAUUCUGCAGUGAGUCGUCCUCUUGAGUUCUGGCGCCUUGACUACUGGGAAGAUGACUUGCGGCAACAGAGGAUUGAGCAUCA
B13: chr19:14961309:14961997:-|three_prime_utr|ENSG00000105143|control|control|control (ssRNA)
RNA: GGGAGUUCUACAGUCCGACGAUCGAUUCACUUACCCACUCACCAACUCAUUCAUUCAUGUCUUUCUGGGAUGAUUUCAUCACUAGUUGACUUCCUUGUUCAUCUGUUCAUUCAUUCAUUCUUCUAUGCAUUGGUUAGUUCAUGCAACAGAGGAUUGAGCAUCA
B14: chr15:60347444:60347559:-|3pUTR|ENSG00000182718|msi1_unk|total|mutant (ssRNA)
RNA: GGGAGUUCUACAGUCCGACGAUCUAACAGUCCCCGUGGCCAUCCCUGUGAGGGUGACGUCCGCAUUACCCCCAACCUCAUUUCCGUUGCCUAAGCAUUGCCUGGCCUUCCUGUCCCGUCUCUCCUGUAAGCCAAAGAAAUGAACAACAGAGGAUUGAGCAUCA
B15: chr16:5044585:5044836:-|CDS|ENSG00000153446|control|control|control (ssRNA)
RNA: GGGAGUUCUACAGUCCGACGAUCGAGUAGCUGGGACUACAGGAGCGUGCCACCAUACCUGGCUAAUUUUUAUAUUUUUUUAGUAGAGACAGGGUUUCAUCAUGUUGCUCAUGCUGGUCUCGAACUCCUGAUCUCAAGAGAUCCCAACAGAGGAUUGAGCAUCA
B16: chr5:144162273:144162391:-|CDS|ENSG00000145817|unk|total|mutant (ssRNA)
RNA: GGGAGUUCUACAGUCCGACGAUCCCCACCGGCUGGCAAAAUCCAGUUUGGCUAUGUAUACGGGAUCAGUGCAAUUGGAUGUCCCGGAAUGUUUUGUUUAUUAAACUUAAUGAGUAUGACAGGUGUUUCAUUUGGUUGUGUGGCCAACAGAGGAUUGAGCAUCA
B17: chr4:185586528:185586629:-|3pUTR|ENSG00000154556|msi1|FALSE|unique (ssRNA)
RNA: GGGAGUUCUACAGUCCGACGAUCAUCCAUAUGAUAUGUUGUACAUUUUAUGGAAAUGUAAUAGAAUCUCACACAUUAUUUUAUAGAAAUAGAGUACAGAAGCAUCACAAGUAUUAAAGUUGGUUUUAGCAAGGAUUAGGAUUACAACAGAGGAUUGAGCAUCA
B18: chr2:11642538:11642650:+|3pUTR|ENSG00000196208|unk|total|mutant (ssRNA)
RNA: GGGAGUUCUACAGUCCGACGAUCCGAAGAGUUGAUGUCAAUCUUUUUUUCCUAAGAAAAAAAGUCCGCGAGUAUUAAAUAUUCCGAUCAAUGUUUAUAAAAUGAUUACUUUGUAUAUCUCAUUAUUCCUAUUUUGGAAUAAAACAACAGAGGAUUGAGCAUCA
B19: chr5:72990507:72990614:+|CDS|ENSG00000157107|unk|FALSE|unique (ssRNA)
RNA: GGGAGUUCUACAGUCCGACGAUCGUAUGGGAUGUAUUCAAAACAUCUACAGAGAAAUUAGCAAAUUGUCACUUGGAUCUUGUUAGAAAAUUACAAGAAUUAAUAAAGGAAGUUCAGAAGUAUGGAGAAGAACAAGUAAAGUCUCAACAGAGGAUUGAGCAUCA
B20: chr3:11557766:11557867:-|3pUTR|ENSG00000144560|msi1|total|mutant (ssRNA)
RNA: GGGAGUUCUACAGUCCGACGAUCCUGGACUGCAGACUCUACCAAUCACGGGCAUUUUAUCUUCUCUGAACACUGCAGUUUGUCCGACCCGAGCUGAGGUUGGAGGAUUCCACCGUGCUUUAAACGUGAUGCAUGUUUUAAUGGCAACAGAGGAUUGAGCAUCA
B21: chr17:57972098:57972209:-|3pUTR|ENSG00000136451|unk|FALSE|bound_elsewhere (ssRNA)
RNA: GGGAGUUCUACAGUCCGACGAUCCUAGAAUGUGGUUGUCAGAACCCUGAAAGUAUUAGUUCUAAAAAAAAAAAGAUAUAUACUAGAAGUAAUUGUUUUAUCAAUUCAUUGUAUAAUAAACAGGAGUGAGACUUCAUUGUAUGACAACAGAGGAUUGAGCAUCA
B22: ENSG00000136451:be:win_3201|3pUTR|ENSG00000136451|bound_else_gene|NA|bound_elsewhere_windowed (ssRNA)
RNA: GGGAGUUCUACAGUCCGACGAUCAACAGUUCUAGGGGGUUGAACUACAUAGUAAAAAAAUAAAAUAAAUAGUACUUAGUGUAAAAUAAUUUUAUAAAUGAUCUUUUGUACUUUAGGACAUUAAAUUGUACAACUUUUGUAUAUCAACAGAGGAUUGAGCAUCA
B23: ENSG00000136451:be:win_3101|3pUTR|ENSG00000136451|bound_else_gene|NA|bound_elsewhere_windowed (ssRNA)
RNA: GGGAGUUCUACAGUCCGACGAUCUUCCAUUUAUACCCUACUGUGUCAGUUCAAGCAUCAAAAUACCUUGCAUCUGAGACAGACUUCCUACAUCAGGGACAGGUAUCUGUGUGUCAUUAUACAAAACAGUUCUAGGGGGUUGAACAACAGAGGAUUGAGCAUCA
B24: ENSG00000136451:be:win_3151|3pUTR|ENSG00000136451|bound_else_gene|NA|bound_elsewhere_windowed (ssRNA)
RNA: GGGAGUUCUACAGUCCGACGAUCUGAGACAGACUUCCUACAUCAGGGACAGGUAUCUGUGUGUCAUUAUACAAAACAGUUCUAGGGGGUUGAACUACAUAGUAAAAAAAUAAAAUAAAUAGUACUUAGUGUAAAAUAAUUUUACAACAGAGGAUUGAGCAUCA
B25: ENSG00000136451:be:win_3251|3pUTR|ENSG00000136451|bound_else_gene|NA|bound_elsewhere_windowed (ssRNA)
RNA: GGGAGUUCUACAGUCCGACGAUCCUUAGUGUAAAAUAAUUUUAUAAAUGAUCUUUUGUACUUUAGGACAUUAAAUUGUACAACUUUUGUAUAUAUAAAAGCUUAGGAACUUUCUGUUUAGCAGGAAGGCAACACAUUCCUACACAACAGAGGAUUGAGCAUCA
B26: chr15:60490033:60490134:-|3pUTR|ENSG00000069667|unk|FALSE|unique (ssRNA)
RNA: GGGAGUUCUACAGUCCGACGAUCUGCUGGAUUUGGGACAUGCUUUUCUCUUUAAAUACAUAAUAUCAUUAUAUAAAUUAUUCUAGAGUGUAUUUAAUUAGGAUAAAAUUACUUCCUUAGUAUGGAUAUUUGACAUCUAUAGGGCAACAGAGGAUUGAGCAUCA

Biological target: T1, UNK ZnF1-6 (called full-length)
Experiment: nsRBNS (natural sequence RNA bind-n-seq); RBNS binding buffer (assumed for nsRBNS): 25 mM Tris pH 7.5, 150 mM KCl, 3 mM MgCl2, 0.01% Triton X-100, 500 ug/ml BSA, 20 U/ml SUPERase-In, 4 C; UNK is unkempt and MSI1 is Musashi-1; names of the RNAs are library labels; protein concentration not given here; high values mean tight binding

Binder | binding signal [enrichment R]
B1 | 0.526
B2 | 1.05
B3 | 0.535
B4 | 2.3
B5 | 0.862
B6 | 8.44
B7 | 0.486
B8 | 0.392
B9 | 0.701
B10 | 0.421
B11 | 0.271
B12 | 0.85
B13 | 0.569
B14 | 0.662
B15 | 2.13
B16 | 0.596
B17 | 11.6
B18 | 0.544
B19 | 3.86
B20 | 0.682
B21 | 4.83
B22 | 96.7
B23 | 0.463
B24 | 44
B25 | 6.05
B26 | 4.69
